PubChem BioAssay (NCATS)
Results filed as inconclusive are left out. A call without a number means that no potency is given here. The source made the active and inactive calls. Calls follow the shape of the dose curve; as a rule, active = well fitted inhibition curve with a large enough effect; inconclusive = small, poorly fitted or top-dose-only effect; inactive = no such curve, though single readings can be large or run the other way.

Experiments:
[1] = tested on: Zika virus NS2B-NS3 protease (unlinked complex); assay: Primary screen GU Rhodamine qHTS for Zika virus inhibitors: Unlinked NS2B-NS3 protease assay (AID 1347159); conditions: Recombinant ZIKV NS2B-NS3 protease, Rhodamine110 substrate fluorescence; series mostly up to 107 µM; also: nearly all actives have a fitted effect of over 60% in size
Method in brief: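 Enzyme 25 nM in Tris-HCl pH 8.0 + 0.01% Tween 20; compounds up to 114 microM, 15 min RT dark; + Rhod110 substrate 1.5 microM; read t0 and 15 min; delta fluorescence → % inhibition → 4-parameter Hill fit.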

[2] = tested on: Zika virus NS2B-NS3 protease (linked construct); assay: Primary screen NINDS Rhodamine qHTS for Zika virus inhibitors (AID 1347160); conditions: purified NS2B-NS3 protease, Rhodamine110 substrate fluorescence; series mostly up to 33.1 µM; also: nearly all actives have a fitted effect of over 55% in size
Method in brief: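 Enzyme (25 nM, linked NS2B-NS3) was preincubated 15 min with compound in 10 mM Tris-HCl pH 8.0, 0.01% Tween 20. Rhodamine110 substrate (1.5 microM) was then added and fluorescence read at start and after 15 min.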

SMILES	Potency [1]	Potency [2]	activity change, negative = inhibition [1]	outcome [2]
CC(=O)O[C@@H]1C[C@@H](C)[C@](O)(CCC2=CC(=O)OC2)[C@@]2(C)CCCC(C)(C)C12 (stereo partly specified)	inactive	inactive		
Nc1ncnc2c1C(=O)N(c1ccc(C3CCC(CC(=O)O)CC3)cc1)CCO2 (stereo unspecified)	inactive	inactive		
C=C(C(=O)OC)[C@]12O[C@@](C)(CC[C@@]3(O)/C(=C\C)C(=O)O[C@]3(C)C[C@@H]1OC(=O)C(CO)CN1CCCC1C(=O)O)CC2=O (stereo partly specified)	inactive	inactive		
COc1cc(/C=C/C(=O)O[C@H]2[C@@H]3C=CO[C@@H](O[C@@H]4O[C@H](CO)[C@@H](O)[C@H](O)[C@H]4O)[C@@H]3[C@@]3(CO)O[C@@H]23)ccc1O	inactive	inactive		
CC1=C(CO)C2(C)CCCC(C)(C)C2C(O)C1O (stereo unspecified)	inactive	inactive		
CC1(C)CC[C@]2(C(=O)O[C@@H]3O[C@H](CO)[C@@H](O)[C@H](O)[C@H]3O)CC[C@]3(C)C(=CCC4[C@@]5(C)C[C@@H](O)[C@H](O)[C@@](C)(CO)C5[C@H](O)C[C@]43C)C2C1 (stereo partly specified)	inactive	inactive		
O=C(CC1CC(c2ccc(F)cc2F)=NO1)N1CCOCC1 (stereo unspecified)	inactive	inactive		
CCCCNc1nc(N)c2[nH]c(=O)n(Cc3ccc(OCCN(C)C)nc3)c2n1	inactive	inactive		
CCOc1nc2c(N)ncnc2n1CC	inactive	inactive		
CC12CC(O)C(O)C=C1c1cc(O)cc(O)c1C(=O)O2 (stereo unspecified)	inactive	inactive		
C=CC(C)(CC/C=C(\C)C(=O)OC[C@H]1O[C@@H](OC(C)(C=C)CC/C=C(\C)C(=O)O[C@H]2[C@H](O)[C@@H](O)[C@H](OC(C)(C=C)CC/C=C(\C)C(=O)O)O[C@@H]2CO)[C@H](O)[C@@H](O)[C@@H]1O)O[C@@H]1O[C@H](CO)[C@@H](O)[C@H](O)[C@H]1O (stereo partly specified)	inactive	inactive		
COc1cc(C(CO)C(OC2OC(CO)C(O)C(O)C2O)c2ccc(O)c(OC)c2)ccc1O (stereo unspecified)	inactive	inactive		
COc1cc(O[C@@H]2O[C@H](CO[C@H]3OC[C@](O)(CO)[C@H]3O)[C@@H](O)[C@H](O)[C@H]2O)cc(OC)c1O	inactive	inactive		
CC(=O)OC1C(C)C2C(OC3OC(CO)C(O)C(O)C3O)OC=C(C(=O)O)C2C1OC(=O)c1ccccc1 (stereo unspecified)	inactive	inactive		
CC1(C)OC(=O)C=C[C@@]2(C)C1CC(=O)[C@]1(C)C2CC[C@@]2(C)[C@H](c3ccoc3)OC(=O)[C@H]3O[C@]321 (stereo partly specified)	inactive	inactive		
CC1OC(O[C@H]2CC[C@@]3(C)C(CC[C@]4(C)C3CC=C3C5CC(C)(C)CC[C@]5(C(=O)OC5OC(CO)C(OC6OCC(OC7OCC(O)C(O)C7O)C(O)C6O)C(O)C5O)CC[C@]34C)C2(C)C)C(O)C(O)C1OC1OC(CO)C(O)C(OC2OC(CO)C(O)C(O)C2O)C1O (stereo partly specified)			1.81% [at 19.1 µM] (inactive)	inactive [at 10.7 µM]
CCC(C)C(=O)O[C@H]1[C@@H](O[C@H]2O[C@H](CO)[C@@H](O)[C@H](O)[C@H]2O)O[C@H](CO)[C@@H](O)[C@@H]1O (stereo partly specified)	inactive	inactive		
CC(=O)O[C@H]1C[C@@H](O)C(C)(C)C2C[C@@H](OC(C)=O)[C@@]3(C)C4=CCC(C(CO)CC(O)C5OC5(C)C)[C@]4(C)CCC3[C@]21C (stereo partly specified)	inactive	inactive		
COC(=O)C[C@H]1C(C)(C)[C@H](OC(=O)C(C)C)C2CC3=C4CC(=O)O[C@@H](c5ccoc5)[C@]4(C)CCC3[C@@]1(C)C2=O (stereo partly specified)	inactive	inactive		
COC(=O)C1=CO[C@@H](O[C@@H]2O[C@H](CO)[C@@H](O)[C@H](O)[C@H]2O)C2C1CC(O)C2C (stereo partly specified)	inactive	inactive		
CC(C)C(NC(=O)c1ccc(O)cc1)C(=O)N1CCCC1C(=O)Nc1c(O)cccc1C(=O)O (stereo unspecified)	inactive	inactive		
CNc1nc(Nc2cn(C(C)(C)C#N)nc2C)ncc1C(F)(F)F	inactive	inactive		
COc1cc(CO)ccc1O[C@@H]1O[C@H](CO)[C@@H](O)[C@H](O)[C@H]1O	inactive	inactive		
COc1cc(C(C)=O)ccc1O[C@@H]1O[C@H](CO[C@@H]2OC[C@@H](O)[C@H](O)[C@H]2O)[C@@H](O)[C@H](O)[C@H]1O	inactive	inactive		
CC(=O)O[C@H]1[C@H](OC(=O)C(C)C)[C@]2(C)OC3(CC[C@]2(C)[C@H]2CCC[C@]4(CO4)[C@]12C)COC(=O)C3 (stereo partly specified)	inactive	inactive		
CC(C)[C@](O)(c1ccc2cc(OC(F)F)c(OC(F)F)cc2c1)c1cn[nH]n1	inactive	inactive		
NC(=O)C(O[C@@H]1O[C@H](CO[C@@H]2O[C@H](CO)[C@@H](O)[C@H](O)[C@H]2O)[C@@H](O)[C@H](O)[C@H]1O)c1ccccc1 (stereo partly specified)	inactive	inactive		
C[C@@H]1O[C@@H](O[C@H]2[C@H](OC(=O)[C@]34CCC(C)(C)C[C@H]3C3=CCC5[C@@]6(C)CC[C@H](O[C@@H]7O[C@H](CO[C@@H]8OC[C@H](O)[C@H](O)[C@H]8O)[C@@H](O)[C@H](O)[C@H]7O)C(C)(C)C6CC[C@@]5(C)[C@]3(C)C[C@H]4O)OC[C@@H](O)[C@@H]2O)[C@H](O)[C@H](O[C@@H]2OC[C@](O)(CO)[C@H]2O)[C@H]1O[C@@H]1OC[C@H](O)[C@H](O[C@@H]2OC[C@@H](O)[C@H](O)[C@H]2O)[C@H]1O (stereo partly specified)			-5.76% [at 19.1 µM] (inactive)	inactive [at 10.7 µM]
